# Compounds with a hit are over-represented: about 1.5% of the library has one in this group of screens.
# NOD2-RIPK2 inh = NOD2-RIPK2 binding disruptors in cells, primary screen, fluorescence, CHO cells, BLA complementation. Receptor-interacting serine/threonine-protein kinase 2 (Homo sapiens), O43353. CCF4 ratio. inhibition, % at 4.98 µM. actives 0.38% (n = 360,000). AID 624267, 2012; in the data active = inhibition above about 21%;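 note: 0% = vehicle only and 100% = reference blocker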
# TLR4 MyD88 comp = inhibitors of TLR4-MyD88 association in cells, primary screen, cell-based, HeLa CL3-4, BLA complementation, FRET ratio. HeLa CL3-4 TLR4/MyD88 BLA complementation. inhibition, % at 8.4 µM. actives 0.18% (n = 200,000). AID 861, 2007; in the data active = inhibition above about 25%;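 note: 0% = vehicle and 100% = reference inhibitor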
# TLR9-MyD88 block = inhibitors of TLR9-MyD88 association in cells, primary screen, cell-based, CHO, BLA complementation, fluorescence | AID 504734, 2011 | inhibition, % at 4.98 µM | actives 0.21% (n = 340,000) | CCF4 FRET ratio | Toll-like receptor 9 (Homo sapiens) + Myeloid differentiation primary response protein …;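 active = inhibition above the mean over all tested compounds plus 3 SD, cut at about 21% in these data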;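 note: 0% = DMSO only wells and 100% = clavulanate BLA inhibitor control wells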
# Target sequence (Q99836 whole entry, looked up): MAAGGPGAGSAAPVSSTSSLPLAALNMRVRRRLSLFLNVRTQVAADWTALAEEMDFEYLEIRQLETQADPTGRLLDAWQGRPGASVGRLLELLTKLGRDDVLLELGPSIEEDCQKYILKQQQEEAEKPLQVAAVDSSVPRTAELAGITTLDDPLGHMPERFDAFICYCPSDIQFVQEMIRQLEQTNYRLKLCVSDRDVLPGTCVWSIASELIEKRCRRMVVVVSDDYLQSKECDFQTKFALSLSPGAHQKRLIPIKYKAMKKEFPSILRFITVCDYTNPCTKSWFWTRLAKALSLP
# Target sequence (Q9NR96 whole entry, looked up): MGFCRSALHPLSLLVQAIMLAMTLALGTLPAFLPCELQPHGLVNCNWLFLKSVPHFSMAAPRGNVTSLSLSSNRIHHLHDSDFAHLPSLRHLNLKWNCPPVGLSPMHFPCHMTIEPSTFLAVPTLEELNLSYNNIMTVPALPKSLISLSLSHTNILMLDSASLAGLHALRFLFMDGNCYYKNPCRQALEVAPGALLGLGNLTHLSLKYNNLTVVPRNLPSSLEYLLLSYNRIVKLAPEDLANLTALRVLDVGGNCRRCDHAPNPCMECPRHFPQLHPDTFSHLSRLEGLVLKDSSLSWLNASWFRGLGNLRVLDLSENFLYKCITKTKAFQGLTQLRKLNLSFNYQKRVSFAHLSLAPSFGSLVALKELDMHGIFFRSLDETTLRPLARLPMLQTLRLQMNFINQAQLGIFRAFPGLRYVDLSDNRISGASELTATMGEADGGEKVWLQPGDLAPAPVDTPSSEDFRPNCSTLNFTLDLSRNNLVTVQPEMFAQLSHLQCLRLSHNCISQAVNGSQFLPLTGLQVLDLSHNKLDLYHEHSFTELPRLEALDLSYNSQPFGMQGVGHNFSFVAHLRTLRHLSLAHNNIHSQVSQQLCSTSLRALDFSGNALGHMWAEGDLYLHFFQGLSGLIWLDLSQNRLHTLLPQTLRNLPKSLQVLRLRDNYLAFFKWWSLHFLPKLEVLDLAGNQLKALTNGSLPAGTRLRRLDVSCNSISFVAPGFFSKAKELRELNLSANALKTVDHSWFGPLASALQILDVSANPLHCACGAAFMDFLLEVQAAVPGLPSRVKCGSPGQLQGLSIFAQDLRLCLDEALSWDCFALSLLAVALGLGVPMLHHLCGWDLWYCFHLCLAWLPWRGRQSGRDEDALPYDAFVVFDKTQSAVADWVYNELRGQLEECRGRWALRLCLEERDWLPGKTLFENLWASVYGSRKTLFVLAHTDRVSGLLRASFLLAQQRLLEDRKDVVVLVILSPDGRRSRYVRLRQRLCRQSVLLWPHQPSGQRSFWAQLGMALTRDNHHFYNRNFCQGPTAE
# Myeloid diff 2 = induction of myeloid progenitor differentiation, primary screen, cell-based, flow cytometry, MLPCN library. actives 1% (n = 360,000). ER-HoxA9 myeloid progenitors, lysozyme-GFP differentiation. calls only at 10 µM;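 active = normalized GFP-positive differentiation at or above the plate's own cutoff, the solvent-only control mean plus 3 SD; inconclusive = no clear call, values can overlap the other calls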;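 note: cells exposed to compound for four days before flow analysis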
# TLR4-MyD88 conf = TLR4-MyD88 association inhibitors, retest, confirmation, cell-based, HeLa CL3-4, BLA complementation, FRET ratio; shares compounds with TLR4 MyD88 comp; CCF4 FRET ratio; actives 50% (n = 350); AID 941, 2007; inhibition, % at 8.4 µM;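 active = mean inhibition across three repeat runs above about 25% carried over from the earlier screen, limit read from the data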;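 note: plate controls were DMSO only for no effect and clavulanic acid blocking BLA at full dose for full effect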
# BLA inhibitor ct = inhibits beta-lactamase activity, counter-screen to TLR4-MyD88 binding inhibitors; actives 63% (n = 350); HeLa BLA reporter, CCF4 FRET ratio; shares compounds with TLR4 MyD88 comp; AID 1237; inhibition, % at 8.4 µM;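 active = mean inhibition over three repeats above about 26% taken from the earlier screen, limit read from the data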;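 note: HeLa cells stably expressing beta-lactamase reporter as counterscreen for TLR4-MyD88 inhibitors; 0% = DMSO and 100% = clavulanic acid full inhibition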
# Active calls of the source: *; i = inactive; ? = inconclusive; / = no result given; + = active, no number.
SMILES,NOD2-RIPK2 inh,TLR4 MyD88 comp,TLR9-MyD88 block,Myeloid diff 2,TLR4-MyD88 conf,BLA inhibitor ct
C#CCOCCOCCOCCNc1nc(N2CCN(C(=O)CCCCCCCCCCNC(=O)[C@H](CCCCN)n3cc(CCCC(=O)O)nn3)CC2)nc(N2CCN(C(=O)CCCCCCCCCCNC(=O)[C@H](CCCN=C(N)N)n3cc(C[C@@H](C)CC)nn3)CC2)n1,9.6,/,-2.4,i,/,/
COCCOC(=O)C(C#N)c1nc2ccccc2nc1N1CCN(Cc2ccccc2)CC1 (stereo not given),3.4,-10.2,2.5,+,/,/
Cc1ccc(N=Cc2sc(O)c3ccccc23)cc1,-5.2,39.3*,19.2,i,17.6,52.0*
CC(C)C[C@H]1CN(CCCC[C@H]2CNC(=O)C(=O)N2CC2CCCCC2)C(=O)C(=O)N1CC1CCCCC1,2.5,/,/,i,/,/
O=C1CCCN1CCCNc1nc(NCc2cccs2)nc2ccsc12,-6.6,/,/,i,/,/
Cc1ccc(N=Cc2sc(O)c3ccccc23)c(C)c1,-4.1,25.1*,4.9,i,18.5,37.1*
CC(C)(C)C(=O)Cn1ncc(Br)c(Br)c1=O,11.4,35.8*,17.0,?,17.4,4.8
C[C@@H]1COc2cccc(N3CCSCC3)c2S(=O)(=O)N1,-3.5,/,/,i,/,/
O=S(=O)(Nc1cc2nc3ccccc3nc2n1Cc1ccccc1)c1ccc(Cl)cc1,43.8*,36.4*,-2.4,+,33.0*,65.6*
CCN(Cc1ccccc1)C(=O)c1cccc(S(=O)(=O)N2CCN(c3ccc(F)cc3)CC2)c1,3.3,/,-2.6,i,/,/
Cc1cccnc1C(NC(=O)C1CCN(CCCOc2ccc(F)cc2)CC1)c1ccccc1 (stereo not given),20.2,/,/,i,/,/
O=c1c(Br)c(Br)cnn1-c1ccccc1,19.0,34.7*,9.4,?,19.6,-5.7
Cc1cccc(C)c1NC(=O)C(CCc1ccccc1)n1c(=O)c(-c2ccccc2)nc2ccccc21 (stereo not given),11.4,/,/,i,/,/
CCOc1ccc(N2C(=O)CNC2=S)cc1,-7.3,-6.8,0.8,i,/,/
CCN(CC(=O)Nc1ccccc1C(F)(F)F)CC(=O)c1[nH]c(C)c(C(C)=O)c1C,3.1,/,-2.2,i,/,/
CCOC(=O)C1=C(CSc2nc(-c3ccccc3)ccc2C#N)OC(N)=C(C#N)C1c1ccc(OC)cc1 (stereo not given),16.8,26.4*,6.9,+,15.2,24.1
Cc1ccc(NC(=O)C(OC(=O)c2ccc(F)cc2)c2ccccc2)cc1Cl (stereo not given),-11.5,-1.7,-0.4,i,/,/
CSc1nsc(/C=C/Nc2ccc(C)c(C)c2)c1C#N,-4.3,-3.1,5.2,i,/,/
O=C(NCc1ccco1)c1ccccc1F,1.4,26.5*,-5.3,i,-2.6,4.1
COC(C[C@@H]1O[C@H]1[C@@H](O)COCc1ccccc1)OC,-11.3,/,3.0,i,/,/
COCCNc1nc(SCC(=O)N2CCN(c3ccccc3OC)CC2)nc2ccccc12,-2.9,25.1*,0.6,/,-6.6,-2.7
N#Cc1ccccc1Cn1cc(/C=N/Nc2ccc([N+](=O)[O-])cn2)c2ccccc21,-2.8,46.0*,0.4,+,40.5*,79.5*
O=C(NCCNC(=O)c1ccc(-c2cc(Cl)ccc2Cl)o1)c1cnccn1,-0.3,/,-0.9,i,/,/
CC1(C)CC(NCCN2CCN(C3=CC(=C(C#N)C#N)CC(C)(C)C3)CC2)=CC(=C(C#N)C#N)C1,-4.1,-6.3,-16.2,i,/,/
Cc1ccc(NC(=O)CNC(=O)CN2C(=O)c3ccccc3C2=O)cc1,-2.1,/,/,i,/,/
SMILES,NOD2-RIPK2 inh,TLR4 MyD88 comp,TLR9-MyD88 block,Myeloid diff 2,TLR4-MyD88 conf,BLA inhibitor ct
COc1ccccc1-c1nnc(NC(=O)C(C)C)s1,-8.6,27.3*,3.4,i,-9.4,5.0
CCN(CC)c1ccc2cc(-c3nc4ccccc4[nH]3)c(=O)oc2c1,44.7*,39.6*,37.1*,+,64.1*,78.3*
COc1ccc(NC(=O)c2nc(S(=O)(=O)Cc3cccc(C)c3)ncc2Cl)c(OC)c1,8.6,/,3.6,?,/,/
Cc1noc(C)c1-c1ccc(C(=O)NCCC(F)(F)F)c2occc12,-2.0,/,/,i,/,/
CCOC(=O)Cn1nc2oc(=O)c(CCN3CCN(c4ccccc4OC)CC3)c(C)c2c1C,-6.4,/,-14.4,i,/,/
O=[N+]([O-])c1ccc(N/N=C/c2ccc(OCc3cccc4ccccc34)cc2)nc1,-0.5,34.7*,15.9,i,47.1*,82.0*
CC(C)(C)c1ccc(-n2nc(C#N)c(Cl)cc2=O)cc1,71.6*,42.2*,/,?,30.3*,-2.0
Cc1cccc(S(=O)(=O)NC(=O)C2(C)CCN2C(=O)CCC2CCCC2)c1 (stereo not given),-13.3,/,/,i,/,/
O=C(Nc1nccs1)c1cccc(N2C(=O)c3cccc4c([N+](=O)[O-])ccc(c34)C2=O)c1,-4.2,28.1*,0.5,?,21.1,32.2*
O=C(c1ccc(Cl)s1)N1CCCC1,7.6,-2.0,0.7,+,/,/
Cn1c(Cl)cnc1C1CC(=O)c2cc(Cl)ccc2O1 (stereo not given),4.5,26.9*,3.0,?,-7.0,-16.8
CCc1ccc(-n2c(=S)sc3c(=O)[nH]c(SCC(=O)NC4CCCCC4)nc32)cc1,-2.9,/,13.8,i,/,/
O=C(N=c1ccn(-c2nc3ccccc3nc2NS(=O)(=O)c2ccccc2)cc1)c1cccs1,15.4,66.2*,-1.8,i,10.4,14.7
COC(=O)[C@@]1(Cc2ccc(OC)cc2)[C@H]2c3cc(C(=O)N4CCCC4)n(Cc4ccccc4)c3C[C@H]2CN1C(=O)c1ccccc1,-4.8,/,/,i,/,/
CCOCCCNC(=O)c1c[nH]c2ccc(OCC)cc2c1=O,5.7,/,-2.4,i,/,/
Cc1nn(-c2ccccc2)c(Cl)c1/C=N/NC(=O)c1cccc(S(=O)(=O)N2CCCC2)c1,-6.4,-5.2,-6.4,i,/,/
CC1CCCCC1N1CN=C(Nc2nc3ccccc3s2)NC1 (stereo not given),-12.9,-10.9,-7.1,+,/,/
CCN(CC)C(=O)C1=C(C)N(CCCN2CCCC2=O)C(=O)C(CC(=O)NCCCCc2ccccc2)C1 (stereo not given),-6.0,/,-1.5,i,/,/
CCN(CC)c1ccc2cc(-c3nc(-c4ccc(OC)cc4)cs3)c(=O)oc2c1,/,79.6*,/,/,89.7*,115.2*
CC(=O)N1CCN(c2cc(-c3ccccc3)nc3cc(-c4cccc(Cl)c4)nn23)CC1,-5.3,/,-5.6,i,/,/
CSCCC(C(=O)Nc1c(C)cccc1C)N1CCN(C/C=C/c2ccccc2)CC1 (stereo not given),2.8,/,/,i,/,/
O=C(C1CCN(Cc2cn[nH]c2-c2ccc(F)cc2F)CC1)N1CCOCC1,1.2,-3.8,-5.5,i,/,/
CN(C)C(=O)COC(=O)c1ccccc1NC(=O)c1ccco1,4.3,-11.7,-7.6,+,/,/
Nc1nnc(-c2cc3c(ccc4ccccc43)oc2=O)s1,/,38.0*,/,/,30.7*,58.0*

# Source: PubChem BioAssay
